# Test results from PubChem BioAssay (NCATS).
# Records with an inconclusive call do not appear. Active and inactive are the calls of the source. Unless noted, calls come from the whole dose curve; as a rule, active = well fitted curve in the direction sought with a large enough effect; inconclusive = small, poorly fitted or top-dose-only effect, or another doubt; inactive = no such curve, though single readings can be large; an effect the other way counts as inactive or inconclusive. Where a SMILES comes first, the peptide text is derived from it. [ ]: non-standard residue; d: D form. Dip = N[C@H](C(=O)O)C(c1ccccc1)c1ccccc1
# Experiments:
# [1] = Primary qHTS for inhibitors of nuclear receptor binding SET domain protein 2 (NSD2) in an isogenic RCH-ACV NSD2 p.E1099K mutant (9B) (AID 1645876); note: nearly all actives have a fitted effect of over 70% in size; note: potency is the fitted concentration of half-maximal effect
# [2] = Primary qHTS for inhibitors of nuclear receptor binding SET domain protein 2 (NSD2) in an RCH-ACV wild type WT cells (2C) (AID 1645877); note: nearly all actives have a fitted effect of over 70% in size; note: potency is the fitted concentration of half-maximal effect
# [3] = molecular target: Glutathione peroxidase 1 (Homo sapiens) (UniProt P07203); assay: Primary qHTS Assay for Inhibitors of Recombinant Selenoprotein Glutathione Peroxidase 1 (GPX1) (AID 1845191); note: nearly all actives have a fitted effect of over 65% in size
# Chain of Glutathione peroxidase 1 (Homo sapiens) (P07203 whole entry, looked up): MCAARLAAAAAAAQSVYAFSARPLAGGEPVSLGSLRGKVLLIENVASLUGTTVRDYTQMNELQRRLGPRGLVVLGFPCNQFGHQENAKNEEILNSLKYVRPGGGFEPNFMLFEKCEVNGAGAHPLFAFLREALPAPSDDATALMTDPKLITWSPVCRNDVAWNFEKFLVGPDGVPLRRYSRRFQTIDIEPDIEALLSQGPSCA
# Method in brief: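 GR-coupled assay: compounds preincubated 30 min at room temperature with GPX1, then reaction started with CHP; final 10 nM GPX1, 1 mM GSH, 0.5 mM CHP, 0.5 mM NADPH, 100 nM GR, 0.01% BSA, pH 7.5 Tris buffer. NADPH fluorescence (340/450 nm) read at 0 and 15 min.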
# [4] = molecular target: Phospholipid hydroperoxide glutathione peroxidase GPX4 (Homo sapiens) (UniProt P36969); assay: Primary qHTS Assay for Inhibitors of Recombinant Selenoprotein Glutathione Peroxidase 4 (GPX4) (AID 1845192); note: nearly all actives have a fitted effect of over 65% in size; note: potency is the fitted concentration of half-maximal effect
# Chain of Phospholipid hydroperoxide glutathione peroxidase GPX4 (Homo sapiens) (P36969 whole entry, looked up): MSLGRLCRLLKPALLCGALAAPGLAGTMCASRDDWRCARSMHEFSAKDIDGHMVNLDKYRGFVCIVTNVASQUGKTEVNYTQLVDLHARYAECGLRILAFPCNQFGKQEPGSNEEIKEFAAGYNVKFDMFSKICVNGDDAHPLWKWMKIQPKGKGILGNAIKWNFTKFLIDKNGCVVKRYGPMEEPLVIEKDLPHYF
# Method in brief: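 GR-coupled assay: recombinant GPX4 preincubated 30 min with compound at room temperature; final 200 nM GPX4, 1 mM GSH, 0.5 mM cumene hydroperoxide, 0.5 mM NADPH, 100 nM GR, 0.01% BSA, pH 7.5 Tris. NADPH fluorescence (340/450 nm) read at 0 and 15 min.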
# [5] = qHTS drug screen for cell cycle checkpoint inhibitors in PARPi-resistant BRCA-mutant ovarian cancer cell lines. (AID 1963452; calls by dose curve); details: PEO1/OlaR viability, CellTiter-Glo luminescence, 96 h, stronger effect = lower value
# Method in brief: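 PEO1, PEO4 and PEO1/OlaR ovarian cancer cells, 600 per well, exposed 96 h at 37C to a dilution series. Viability read by CellTiter-Glo luminescence, normalized to DMSO and empty wells; activity summarized as Z-AUC.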
# [6] = measured here: PEO1 parental Z-AUC
Structure (SMILES),Potency [1],Potency [2],Potency [3],Potency [4],Z-AUC [5],"Z-AUC [5, 6]",Z-AUC ([5]; measured here: PEO4 Z-AUC)
Cc1ccc(Sc2ccccc2N2CCNCC2)c(C)c1,10.5 µM (active),7.42 µM (active),inactive,inactive,0.87 (inactive),0.0255,-0.0248
CCc1cc(/C(C)=N/OCc2ccc(C3CCCCC3)c(C(F)(F)F)c2)ccc1CN1CC(C(=O)O)C1,inactive,inactive,inactive,inactive,-0.0137 (inactive),-0.327,0.118
NCCCC[C@H](NC(=O)[C@@H](NC(=O)[C@H](Cc1c[nH]c2ccccc12)NC(=O)[C@H](CCCCN)NC(=O)[C@H](CCCCN)NC(=O)[C@H](Cc1c[nH]c2ccccc12)NC(=O)[C@H](Cc1c[nH]c2ccccc12)NC(=O)[C@H](CCCCN)NC(=O)[C@@H](N)CCCCN)C(c1ccccc1)c1ccccc1)C(N)=O (H-KKWWKKW[Dip]K-NH2),13.2 µM (active),20.9 µM (active),inactive,inactive,0.988 (inactive),0.826,0.857
CCCCCCCOc1ccc(CCC(N)(CO)CO)cc1C(F)(F)F,11.8 µM (active),10.5 µM (active),,inactive,-0.8 (inactive),-1.22,-1.35
Cc1noc(-c2ccc(-c3ccc(C4(C(=O)O)CC4)cc3)cc2)c1NC(=O)O[C@H](C)c1ccccc1,16.6 µM (active),16.6 µM (active),,9.04 µM (active),1.39 (inactive),1.53,1.53
Cc1ccc(C(=O)OCc2ccc([C@@H](CN)C(=O)Nc3ccc4cnccc4c3)cc2)c(C)c1,4.07 µM (active),3.62 µM (active),,inactive,-1.52 (inactive),-0.919,-0.26
CCCCCc1ccc(/C=C/[C@H](O)[C@@H](CO)NC)cc1,23.1 µM (active),,inactive,,,,
COc1ncc(Nc2ncc(C(C)N3CCN(S(C)(=O)=O)CC3)cc2-c2nc(C)nc(N)n2)cc1F (configuration not stated),,inactive,inactive,inactive,0.314 (inactive),0.577,0.144
